SMILES strings stand for the structures. The whole screen tested about 150,000 compounds, of which about 100 (0.067%) were called active. This is one part of a sample in which actives are shown more often than they occur.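 How the source made its calls: active means inhibition above the mean plus 3 SD of compounds within the control limits, set per campaign (cut at about 38% in these data); inactive means the rest.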

What is called inhibition is the change of the read-out against control, counted positive when it falls.

A short description of the experiment: reduced ATP in mature Plasmodium gametocytes – ATP luminescence, HTS, primary screen (AID 743093).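 Further: 0% = DMSO wells and 100% = medium only without gametocytes.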 As to conditions: P. falciparum stage V gametocytes, 24 h, at 10.9 µM, hits give high values.
Consider `Cc1cc(C)n(-c2nc(O)cc(=O)[nH]2)n1`, for which the inhibition was 9.58% (inactive).
The same measure for `CC(C)c1cc(CN2CCOCC2)cc(C(C)C)c1O`: -5.85% (inactive).
The same measure for `CC(=O)c1ccc(N2Cc3ccccc3C2)cc1`: 9.41% (inactive); for `CC(=O)Nc1ccc(Oc2ccc3c(c2)C(=O)NC3=O)cc1`: 10.6% (inactive).
The same measure for `COc1ccc(N(CC(=O)NCCSCc2cccc(Cl)c2)S(C)(=O)=O)cc1`: 1.88% (inactive).
As to `Cc1cccc(NC(=O)C(C)SCc2ccccc2)c1` (stereo unspecified), the inhibition is -2.36% (inactive).
The same measure for `Cc1cc(F)ccc1NC(=O)C(C)n1c2ccccc2c2nc(=O)cc(C)n21` (stereo unspecified): -11.9% (inactive); for `CCOC(=O)[C@H]1[C@H]2COc3ccccc3[C@@H]2N2C(=O)CN(Cc3ccccc3)C(=O)[C@@]12C`: -1.62% (inactive).
The same measure for `O=[N+]([O-])c1ccccc1/C=C/CN1CCCC(CO)C1` (stereo unspecified): -16.5% (inactive); for `CC(C)Cc1nnc(NC(=O)CCc2ccccc2)s1`: -5.6% (inactive); for `CCc1cc(CNC(=O)CC2C(=O)NCCN2Cc2ccccc2C(F)(F)F)on1` (stereo unspecified): -0.11% (inactive).
The same measure for `CCC(C)CCN1CCN=C1N(C)C` (stereo unspecified): 4.3% (inactive); for `COc1cc(OC)cc(-c2c(C#Cc3ccsc3)c3cc(-c4ccc(SC)cc4)ccc3n2C)c1`: 3.56% (inactive).
Take `O=C(NC(=O)N1CCSCC1)c1c(Cl)cccc1Cl`: the inhibition is -10.9% (inactive).
The same measure for `COc1ccc(C(=O)NC2=NCCS2)c(OC)c1`: -24.6% (inactive); for `COc1ccc(NC(=O)C2C3CCC(O3)C2C(=O)O)cc1OC` (stereo unspecified): 7.46% (inactive).
The same measure for `COc1ccccc1C(=O)Nn1cnnc1`: -1.75% (inactive); for `COc1ccc(C(C#N)(CC(=O)O)c2cnccn2)cc1OC` (stereo unspecified): -25% (inactive).
The same measure for `CCOC(=O)CSc1nc(C)c(Oc2ccc(Cl)cc2Cl)c(=O)[nH]1`: -4.17% (inactive); for `COC(=O)C1(C)NC(c2ccc(F)cc2)C2C(=O)N(c3ccccc3)C(=O)C21` (stereo unspecified): -19.3% (inactive); for `CN(C(=O)c1cccc(NC(=O)Cc2ccc([N+](=O)[O-])cc2)c1)C1CCC1`: -9.69% (inactive).
Consider `O=C1CC(=O)Nc2cc(S(=O)(=O)N3CCN(c4cccc(C(F)(F)F)c4)CC3)ccc2N1`, for which the inhibition was 38.8% (active).
The same measure for `OC(CNC1CCCC1)COc1ccc(F)cc1` (stereo unspecified): -4.99% (inactive).
The same measure for `CCCCC(CC)CNCc1cccn1CCN1CCOCC1` (stereo unspecified): -25.6% (inactive); for `O=C1C=C(c2cccc(Cl)c2O)C[C@@H](c2ccc(F)cc2)C1`: -16.5% (inactive); for `CCOC(=O)c1cnc(COc2ccccc2Cl)[nH]c1=O`: -10.2% (inactive).
Turning to `Cn1c(Nc2cccc(Cl)c2)nc2ccccc21`, the inhibition is -9.18% (inactive).
The same measure for `CCc1nnc(NS(=O)(=O)c2ccc(NC(=O)c3cccc(OC(F)(F)C(F)F)c3)cc2)s1`: -3.99% (inactive).
The same measure for `Cc1ccc(S(=O)(=O)NCCCn2ccnc2)cc1C(=O)NC(C)C`: 2.4% (inactive).
As for `O=C(O)c1ccccc1NC(=O)c1ccccc1-c1ccccc1C(=O)O`, the inhibition was -11.4% (inactive).
The same measure for `CCC(=O)Nc1ccc(C(=O)NNC(=O)c2ccc(Cl)cc2)cc1`: 1.21% (inactive); for `NC1=NC(c2ccc([N+](=O)[O-])cc2)N(c2ccc(F)cc2)C(N)=N1` (stereo unspecified): 9.95% (inactive); for `COc1ccc(S(=O)(=O)NCCCc2ccccc2)cc1`: -6.3% (inactive).
The same measure for `Cc1ccccc1NC(=O)N1CCCC1C(=O)NCc1ccccc1` (stereo unspecified): 1.78% (inactive).
The same measure for `CC(=O)NCC(=O)NC1CCCc2c1cnn2-c1ccccc1F` (stereo unspecified): -0.98% (inactive); for `O=C(c1ccco1)N1CCN(CCOc2ccccc2)CC1`: -1.67% (inactive); for `C[C@@H]1NC(=O)[C@@]2(C)[C@@H](c3ccccc3)[C@H]3COc4ccccc4[C@@H]3N2C1=O`: -7.28% (inactive).
With `COc1ccc(NC(=O)C2=NNC(=O)CC2)cc1S(=O)(=O)N1CCCCC1`, the inhibition is 3.13% (inactive).
The same measure for `CCCn1c(C2CCCN2c2nc(-c3ccc(C)cc3)cs2)nc2cc(Cl)c(N3CCCCC3)cc21` (stereo unspecified): 10.4% (inactive).
Consider `Nc1cccnc1Sc1ccccc1`, for which the inhibition was -1.9% (inactive).
Take `Cc1cccc(NC(=O)CCN2CC(C)CC(C)C2)c1` (stereo unspecified): the inhibition is -2.59% (inactive).
The same measure for `CCN(CC)S(=O)(=O)c1ccc(NC(=O)c2cnc(C)cn2)cc1`: -1.77% (inactive); for `COc1ccc(N(CC(=O)Nc2cccc3ccccc23)S(C)(=O)=O)c(OC)c1`: 7.84% (inactive).
The same measure for `N#CCSc1nc(-c2ccccc2)nc2ccc(F)cc12`: -8.79% (inactive); for `Cc1ccc(S(=O)(=O)Nc2nc(C)cc(N/N=C/c3ccc(O)cc3)n2)cc1`: 42.5% (active); for `Cc1nnc(C)c2c(C)n(N)c(C)c12`: -1.23% (inactive).
The same measure for `C/C(=C/c1ccccc1)C(=O)N1CCN(c2ccccc2)CC1`: 5.72% (inactive).
Regarding `CC(C)CCN1NC2(CCC(C)CC2)NC1=S` (stereo unspecified), the inhibition is 0.86% (inactive).
The same measure for `COc1cc(NC(=O)c2ccc(CNc3c(N4CCCC4)c(=O)c3=O)cc2)cc(OC)c1OC`: -11.3% (inactive); for `COC(=O)c1ccc(COc2ccc(/C=N/NC(=O)C(=O)Nc3ccc(OC)cc3)cc2OC)o1`: 2.74% (inactive); for `COc1ccc(C(C(=O)NC(C)(C)C)N(C(=O)Cn2nnc3ccccc32)c2ccc(C(C)=O)cc2)cc1O` (stereo unspecified): 8.85% (inactive).
The same measure for `COc1ccccc1-c1nnc(-c2ccc(F)cc2)o1`: -17.9% (inactive).
For the compound `O=C(C1CCC1)N1CCN(c2ccccc2)CC1`, the inhibition is 10.5% (inactive).
Take `N#C/C(=C\c1ccc(-c2cccc([N+](=O)[O-])c2)o1)C(=O)NCCN1CCOCC1`: the inhibition is -28.5% (inactive).
The same measure for `CN(c1ccc(OCC(=O)NC2=NCCS2)cc1)S(=O)(=O)c1ccc(F)cc1`: -8.94% (inactive).
The same measure for `Oc1c(Br)cc(/C=N/NC(=S)NCC2CCCO2)cc1Br` (stereo unspecified): -1.52% (inactive).
The same measure for `COc1ccc2ccn(C)c2c1`: 3.29% (inactive).
With `O=C(CN1CCCCCC1)Nc1c(Cl)cc(Cl)cc1Cl`, the inhibition was -23.1% (inactive).
Regarding `COc1ccc(CCNC(=O)C2CCCN2C(=O)Nc2ccccc2)cc1OC` (stereo unspecified), the inhibition is 11.4% (inactive).
The same measure for `Cc1cc(N2CCN(c3ccccc3)CC2)nc(N2CCOCC2)n1`: -32.2% (inactive).
The same measure for `CN(c1ccccn1)c1ncnc2[nH]ncc12`: 2.58% (inactive); for `CCNC(=O)CCc1nc(-c2ccc(C)cc2)no1`: -1.21% (inactive).
The same measure for `CC1CN(c2nc(Nc3ccccc3)nc(N)c2[N+](=O)[O-])CC(C)O1` (stereo unspecified): -1.38% (inactive); for `O=C(CCCCO)c1ccc(O)c(Cl)c1`: -2.03% (inactive).
Turning to `Cc1cccc(NC(=O)COC(=O)CCc2ccccc2)c1C`, the inhibition is -7.45% (inactive).
The same measure for `CCOC(=O)C1(CCOc2ccccc2)CCN(Cc2cc(OC)cc(OC)c2)CC1`: 9.31% (inactive); for `CCc1ccc(NC(=O)N[C@H](C(=O)O)C(C)CC)cc1` (stereo partly specified): -3.41% (inactive); for `CC(=O)Nc1ccc(NC(=O)CSc2nnnn2-c2ccccc2F)cc1`: -3.76% (inactive).
For the compound `CC(C)(C)OC(=O)Nc1ccc([C@@H](NC(=O)OC(C)(C)C)C(=O)OC(C)(C)C)cc1`, the inhibition was -5.54% (inactive).
The same measure for `O=c1[nH]cnc(O)c1C(c1ccc(F)cc1)c1c(O)nc[nH]c1=O`: 0.56% (inactive); for `COc1cc2c(cc1OC)C(c1ccccc1Br)NC(=O)C2` (stereo unspecified): 1.27% (inactive); for `CNC1(c2nnnn2-c2c(C)cccc2C)CCOC(C)(C)C1` (stereo unspecified): 5.71% (inactive).
The same measure for `Cc1ccc(S(=O)(=O)Nc2nc(C)cc(-n3nc(C)cc3C)n2)cc1`: 10.5% (inactive); for `CC(C)(C)OC(=O)C[C@H]1C/C=C\C[C@@H](CC(=O)N[C@H](CO)Cc2ccccc2)C(=O)NC[C@@H](c2ccccc2)OC1=O`: 20.4% (inactive); for `COC(=O)C1(CCSC)NC(c2ccc(OC)cc2OC)C2C(=O)N(c3cccc(C(C)=O)c3)C(=O)C21` (stereo unspecified): 15.8% (inactive).
The same measure for `O=C(c1ccc(F)cc1)n1cc(C(=S)N2CCOCC2)c2ccccc21`: 0.53% (inactive); for `COc1ccccc1C(=O)Nc1ccc(Nc2ccccc2)cc1`: -11.9% (inactive).
With `Cc1cc2nc3n(c2cc1C)CC1CC(C(=O)NCCC(C)C)N(C)C31` (stereo unspecified), the inhibition is 6.88% (inactive).
The same measure for `Cc1ccc(-c2ccnc3[nH]n(-c4ccccc4)c(=O)c23)cc1`: -20.9% (inactive).
The same measure for `Cc1cccc(C(=O)N2CCC(c3nc4ccccc4s3)CC2)c1`: 13% (inactive); for `Cc1cccc(C)c1OCCN1CCOCC1`: -12.2% (inactive).
With `COc1ccc(CCNC(=O)Cc2ccc(C)cc2)cc1OC`, the inhibition was -9.83% (inactive).
`CC1=CC(C)(C)NC(=S)N1NC(=O)c1ccccc1Cl`: the inhibition is -21.8% (inactive).
Take `COc1ccc(CCN2C(=O)C(C)=C(C)C2=O)cc1OC`: the inhibition is -7.13% (inactive).
The same measure for `CCOC(=O)C1(Cc2ccccc2C)CCCN(S(C)(=O)=O)C1` (stereo unspecified): -3.76% (inactive).
Consider `CCCNC(=O)CSc1nc(Cc2ccccc2)nc2ccccc12`, for which the inhibition is -0.29% (inactive).
Turning to `Cc1cc(C)cc(NC(=O)NC2CCN(CC(=O)Nc3cccc(Cl)c3C)CC2)c1`, the inhibition was -10.3% (inactive).
Regarding `Cc1ccc(C)c(SCc2nc3sc(C(=O)O)c(C)c3c(=O)[nH]2)c1`, the inhibition is 8.97% (inactive).
Regarding `COc1ccc(-c2cc3ncccc3cn2)cc1`, the inhibition is -25% (inactive).
The same measure for `Cc1c(CN2CC[C@@H](N3CCN(c4ccccn4)CC3)[C@H](O)C2)[nH]c2ccc(F)cc12`: -10.1% (inactive); for `COc1cc2c(cc1OC)C(C(=O)Nc1cc(C)c(OC)c(C)c1)CC(=O)N2` (stereo unspecified): 5.54% (inactive); for `CN(C)CCCNC(=S)N1CCC(c2nc3ccccc3[nH]2)CC1`: -17.4% (inactive).
With `O=[N+]([O-])c1ccc(NC(=S)N2CCN(c3ccccn3)CC2)cc1`, the inhibition was 3.29% (inactive).
In the case of `COc1ccc(-c2c(C#Cc3ccccc3)c3ccccc3n2C)cc1`, the inhibition is -4.41% (inactive).
The same measure for `CCOc1cc(/C=C2\C(=N)N3N=C(C)SC3=NC2=O)ccc1OCCOc1ccccc1`: -11.6% (inactive); for `CC(C)(C)NC(=O)/C(=C/c1cccnc1)NC(=O)c1ccco1`: -3.01% (inactive); for `CCOc1ccc2ccccc2c1/C=N/NC(=O)c1c(C)cc(C)[nH]c1=O`: 23.8% (inactive).
The same measure for `Cn1c(=O)c2c(-c3cccc(Br)c3)c(C#N)c(N)nc2n(C)c1=O`: -18.2% (inactive).
The same measure for `CCC1=NN2C(=N)/C(=C/c3cc(C)n(-c4ccccc4)c3C)C(=O)N=C2S1`: 20.8% (inactive); for `O=S(=O)(c1cccc(C(F)(F)F)c1)N1CCN(c2cnccn2)CC1`: -34.2% (inactive).
Consider `COc1cc(OC)cc(-c2c(-c3cccs3)c3cc(-c4ccc(OC)nc4)ccc3n2C)c1`, for which the inhibition is -3.15% (inactive).
The same measure for `COc1cc(NC(=O)c2ccc(-c3csc(C)n3)cc2)c(OC)cc1Cl`: -9.66% (inactive); for `O=C(N[C@@H]1C/C=C\C[C@@H](CC(=O)N(CCO)Cc2ccccc2)C(=O)N[C@H](Cc2ccccc2)COC1=O)OCC1c2ccccc2-c2ccccc21`: -0.76% (inactive); for `O=C(CCl)N(Cc1cccc([N+](=O)[O-])c1)c1cccc(Cl)c1`: -7.41% (inactive).
The same measure for `O=S(=O)(c1ccc(Cl)cc1)N1CCCN(c2ccc(C(F)(F)F)cn2)CC1`: -9.4% (inactive).
The same measure for `O=C(O)CCC(=O)N(Cc1ccccc1)Cc1ccccc1`: -4.24% (inactive); for `CCCc1nc2oc3c(=O)[nH]cnc3c2c2c1COC(C)(C)C2`: 8.46% (inactive).
`O=C(Nc1nnc(CCN2CCCCC2)s1)c1cccc(Cl)c1`: the inhibition was 7.08% (inactive).
The same measure for `O=C(CC(c1ccccc1)c1cc(Cl)ccc1O)NCCN1CCOCC1` (stereo unspecified): -8.49% (inactive); for `Cc1ccc2c(O)c(Cc3ccccc3)c(=O)[nH]c2n1`: -11.8% (inactive).
Take `CCc1nc(N2CCN(C(C)=O)CC2)c2c3c(sc2n1)CCCC3`: the inhibition is -2.91% (inactive).
